Results reported in the supplement of paper PMC10849652.
About 7,900 targets were measured; listed, in parts, are those with a hit and a random draw of the rest. About 0.6% of all pairs of compound and target were hits. Values without a mark were called inactive.

Tests used:
Experiment in all cases: log2 fold change, soluble protein after heating vs DMSO (PISA); higher = thermal stabilisation; K562 cells, 10 uM, 30 min; active = over 0.2 and 3.5 SD of the protein, either way, in both replicates (recomputed)
[1] = compound: CC1=C(C=C(C=C1)NC(=O)C2=CC(=CC=C2)C(C)(C)C#N)NC3=CC4=C(C=C3)N=CN(C4=O)C
How it was run: (§1)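 K562 cells at 2×10^6 cells/mL were treated for 30 min with 10 μM compound, and aliquots were heated for 3 min over 48°C-58°C before pooling. Extraction used PBS with 0.5% NP-40 at 4°C, and soluble protein was the supernatant after 21,000xg for 90 min, measured by TMTpro 16plex LC-MS/MS with channel sums equalised. Thermal stability values, relative to control samples and from duplicates, are log2 fold changes.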

[2] = compound: CC1=C(C=C(C=C1)NC(=O)C2=CC(=CC=C2)N(C)C)NC(=O)C3=CC=C(C=C3)O
How it was run: as §1

[3] = compound: CC1=CC=C(C=C1)SC2=C3C=C(SC3=CN=C2)C(=O)N
How it was run: as §1

[4] = compound: CC1=NC(=CC=C1)C2=C(N=C(N2)C(C)(C)C)C3=CC4=NC=CN=C4C=C3
How it was run: as §1

[5] = compound: CCCCN(Cc1ccc(C(=O)NO)cc1)C(=O)Nc1ccccc1 [Nexturastat A]
How it was run: as §1

[6] = compound: CCCS(=O)(=O)Nc1ccc(F)c(C(=O)c2c[nH]c3ncc(-c4ccc(Cl)cc4)cc23)c1F [vemurafenib]
How it was run: as §1

[7] = compound: CCCS(=O)(=O)Nc1ccc(F)c(C(=O)c2c[nH]c3ncc(Cl)cc23)c1F
How it was run: as §1

[8] = compound: CCCc1cc(C)[nH]c(=O)c1CNC(=O)c1cc(-c2ccnc(N3CCN(C)CC3)c2)cc2c1cnn2C(C)C
How it was run: as §1

[9] = compound: CCN(CC)Cc1ccc2cc(COC(=O)Nc3ccc(C(=O)NO)cc3)ccc2c1 [givinostat]
How it was run: as §1

[10] = compound: CCN(CCCOc1ccc2c(Nc3cc(CC(=O)Nc4cccc(F)c4)[nH]n3)ncnc2c1)CCOP(=O)(O)O [barasertib]
How it was run: as §1

UniProt Q8IXJ6, sequence (Q8IXJ6 whole entry, looked up): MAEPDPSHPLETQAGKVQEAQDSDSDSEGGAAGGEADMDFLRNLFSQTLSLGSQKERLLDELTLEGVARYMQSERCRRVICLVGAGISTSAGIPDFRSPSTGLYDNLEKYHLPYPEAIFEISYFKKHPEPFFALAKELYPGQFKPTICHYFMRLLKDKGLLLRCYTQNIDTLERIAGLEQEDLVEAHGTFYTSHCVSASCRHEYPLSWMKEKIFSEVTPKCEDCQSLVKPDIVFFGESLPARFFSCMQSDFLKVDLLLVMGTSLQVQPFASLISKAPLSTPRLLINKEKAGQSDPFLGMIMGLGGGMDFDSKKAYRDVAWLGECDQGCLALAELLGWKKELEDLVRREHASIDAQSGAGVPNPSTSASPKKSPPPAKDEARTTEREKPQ
UniProt Q8IZQ5, sequence (Q8IZQ5 whole entry, looked up): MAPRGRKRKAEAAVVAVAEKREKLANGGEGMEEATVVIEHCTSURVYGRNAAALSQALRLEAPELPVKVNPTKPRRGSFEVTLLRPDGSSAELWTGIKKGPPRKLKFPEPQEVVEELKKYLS
UniProt Q9NR46, sequence (Q9NR46 whole entry, looked up): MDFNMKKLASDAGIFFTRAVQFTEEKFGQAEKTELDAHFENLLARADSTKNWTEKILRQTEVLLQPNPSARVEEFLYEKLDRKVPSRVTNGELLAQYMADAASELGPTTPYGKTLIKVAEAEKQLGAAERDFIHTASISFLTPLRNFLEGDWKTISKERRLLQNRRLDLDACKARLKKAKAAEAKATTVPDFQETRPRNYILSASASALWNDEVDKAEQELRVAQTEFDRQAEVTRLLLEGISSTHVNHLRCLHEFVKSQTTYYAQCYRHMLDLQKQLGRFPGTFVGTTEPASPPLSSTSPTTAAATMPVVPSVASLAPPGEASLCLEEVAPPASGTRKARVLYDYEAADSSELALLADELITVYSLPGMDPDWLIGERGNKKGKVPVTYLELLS
UniProt Q04206, sequence (Q04206 whole entry, looked up): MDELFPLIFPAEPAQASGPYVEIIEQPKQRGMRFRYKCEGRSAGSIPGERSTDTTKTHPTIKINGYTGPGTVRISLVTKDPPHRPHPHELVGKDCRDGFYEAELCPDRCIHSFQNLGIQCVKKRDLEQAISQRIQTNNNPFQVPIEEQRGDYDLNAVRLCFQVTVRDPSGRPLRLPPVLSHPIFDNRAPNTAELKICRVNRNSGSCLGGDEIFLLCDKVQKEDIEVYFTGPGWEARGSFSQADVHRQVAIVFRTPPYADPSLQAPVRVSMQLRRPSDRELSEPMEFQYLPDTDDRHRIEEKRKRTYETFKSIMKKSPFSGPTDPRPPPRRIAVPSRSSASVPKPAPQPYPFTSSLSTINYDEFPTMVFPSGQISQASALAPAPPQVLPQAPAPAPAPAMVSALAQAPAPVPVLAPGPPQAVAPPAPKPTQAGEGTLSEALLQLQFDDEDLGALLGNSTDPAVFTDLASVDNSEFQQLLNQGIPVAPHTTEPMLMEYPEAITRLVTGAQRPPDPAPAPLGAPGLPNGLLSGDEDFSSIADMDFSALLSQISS
UniProt Q15382, sequence (Q15382 whole entry, looked up): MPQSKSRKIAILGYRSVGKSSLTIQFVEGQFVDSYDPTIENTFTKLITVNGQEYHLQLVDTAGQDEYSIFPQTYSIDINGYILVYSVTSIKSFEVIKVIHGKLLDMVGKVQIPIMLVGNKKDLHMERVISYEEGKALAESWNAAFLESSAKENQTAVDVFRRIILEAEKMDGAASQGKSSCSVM
UniProt Q5TA31, sequence (Q5TA31 whole entry, looked up): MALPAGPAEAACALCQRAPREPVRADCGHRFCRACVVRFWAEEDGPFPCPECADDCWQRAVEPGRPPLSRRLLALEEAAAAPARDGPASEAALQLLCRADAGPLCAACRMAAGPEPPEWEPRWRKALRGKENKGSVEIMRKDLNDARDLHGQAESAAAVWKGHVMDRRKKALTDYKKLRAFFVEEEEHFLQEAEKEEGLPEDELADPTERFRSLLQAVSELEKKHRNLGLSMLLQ
UniProt Q15436, sequence (Q15436 whole entry, looked up): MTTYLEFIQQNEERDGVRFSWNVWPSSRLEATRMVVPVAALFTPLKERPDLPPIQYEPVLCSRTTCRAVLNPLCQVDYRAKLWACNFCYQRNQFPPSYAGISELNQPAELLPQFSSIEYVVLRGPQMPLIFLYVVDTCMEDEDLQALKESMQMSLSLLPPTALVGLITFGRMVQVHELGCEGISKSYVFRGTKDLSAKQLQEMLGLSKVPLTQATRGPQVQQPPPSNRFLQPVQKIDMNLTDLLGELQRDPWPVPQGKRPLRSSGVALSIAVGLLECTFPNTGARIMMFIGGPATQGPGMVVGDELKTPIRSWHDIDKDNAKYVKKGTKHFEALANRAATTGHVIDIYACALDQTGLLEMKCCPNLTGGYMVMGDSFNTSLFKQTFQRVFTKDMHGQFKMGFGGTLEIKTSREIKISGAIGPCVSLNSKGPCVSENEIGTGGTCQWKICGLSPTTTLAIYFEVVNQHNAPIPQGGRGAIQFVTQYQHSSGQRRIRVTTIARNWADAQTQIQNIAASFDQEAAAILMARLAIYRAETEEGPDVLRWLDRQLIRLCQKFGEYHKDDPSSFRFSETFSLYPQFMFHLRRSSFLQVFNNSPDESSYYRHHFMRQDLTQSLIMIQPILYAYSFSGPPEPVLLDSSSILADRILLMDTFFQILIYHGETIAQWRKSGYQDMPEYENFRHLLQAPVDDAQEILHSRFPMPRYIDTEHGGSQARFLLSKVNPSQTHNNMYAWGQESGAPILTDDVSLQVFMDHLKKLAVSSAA
UniProt P04049, sequence (P04049 whole entry, looked up): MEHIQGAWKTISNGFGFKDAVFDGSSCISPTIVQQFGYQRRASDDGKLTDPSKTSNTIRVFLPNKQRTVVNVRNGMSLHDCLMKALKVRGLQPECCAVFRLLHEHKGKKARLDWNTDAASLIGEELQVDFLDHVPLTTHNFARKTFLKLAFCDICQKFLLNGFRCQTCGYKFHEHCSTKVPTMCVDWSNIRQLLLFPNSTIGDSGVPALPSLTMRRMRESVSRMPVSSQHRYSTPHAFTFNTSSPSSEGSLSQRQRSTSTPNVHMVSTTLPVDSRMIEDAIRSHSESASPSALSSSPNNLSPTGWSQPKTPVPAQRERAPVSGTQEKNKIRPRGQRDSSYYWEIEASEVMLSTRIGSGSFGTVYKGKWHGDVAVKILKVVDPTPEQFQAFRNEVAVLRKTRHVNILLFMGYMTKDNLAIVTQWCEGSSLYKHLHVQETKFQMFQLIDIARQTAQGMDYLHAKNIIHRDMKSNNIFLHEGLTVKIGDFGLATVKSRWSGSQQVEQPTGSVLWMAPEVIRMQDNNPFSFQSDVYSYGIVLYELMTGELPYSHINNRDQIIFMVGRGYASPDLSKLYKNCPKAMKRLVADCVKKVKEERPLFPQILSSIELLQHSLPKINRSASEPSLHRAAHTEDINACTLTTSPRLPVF
UniProt Q8NEM2, sequence (Q8NEM2 whole entry, looked up): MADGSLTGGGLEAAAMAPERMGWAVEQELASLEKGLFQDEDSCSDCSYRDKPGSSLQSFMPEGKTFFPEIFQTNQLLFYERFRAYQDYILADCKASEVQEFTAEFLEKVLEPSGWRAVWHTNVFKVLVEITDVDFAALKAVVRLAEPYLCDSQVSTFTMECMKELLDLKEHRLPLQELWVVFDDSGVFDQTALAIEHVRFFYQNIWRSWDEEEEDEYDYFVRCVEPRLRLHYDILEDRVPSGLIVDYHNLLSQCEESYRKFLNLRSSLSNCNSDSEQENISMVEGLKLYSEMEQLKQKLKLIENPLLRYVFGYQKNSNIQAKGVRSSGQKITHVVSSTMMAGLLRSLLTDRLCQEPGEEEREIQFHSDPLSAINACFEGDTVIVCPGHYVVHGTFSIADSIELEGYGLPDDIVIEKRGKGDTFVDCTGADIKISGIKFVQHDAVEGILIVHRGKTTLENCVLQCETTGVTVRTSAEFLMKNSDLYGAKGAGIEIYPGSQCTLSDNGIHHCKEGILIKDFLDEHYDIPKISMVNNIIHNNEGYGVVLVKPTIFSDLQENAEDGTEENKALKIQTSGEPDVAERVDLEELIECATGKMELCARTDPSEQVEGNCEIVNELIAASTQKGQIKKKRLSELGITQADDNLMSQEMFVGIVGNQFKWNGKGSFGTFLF
UniProt Q96EE3, sequence (Q96EE3 whole entry, looked up): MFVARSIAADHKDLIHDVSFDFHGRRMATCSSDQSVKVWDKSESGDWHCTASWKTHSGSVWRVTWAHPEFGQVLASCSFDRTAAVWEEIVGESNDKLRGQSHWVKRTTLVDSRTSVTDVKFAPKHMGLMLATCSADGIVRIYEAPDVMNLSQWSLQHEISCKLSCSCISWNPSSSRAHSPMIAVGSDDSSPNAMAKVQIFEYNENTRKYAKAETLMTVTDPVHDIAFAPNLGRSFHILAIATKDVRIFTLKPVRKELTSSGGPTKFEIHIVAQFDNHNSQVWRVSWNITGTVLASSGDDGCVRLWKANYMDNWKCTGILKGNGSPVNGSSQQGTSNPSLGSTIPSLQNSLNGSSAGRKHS
UniProt O95470, sequence (O95470 whole entry, looked up): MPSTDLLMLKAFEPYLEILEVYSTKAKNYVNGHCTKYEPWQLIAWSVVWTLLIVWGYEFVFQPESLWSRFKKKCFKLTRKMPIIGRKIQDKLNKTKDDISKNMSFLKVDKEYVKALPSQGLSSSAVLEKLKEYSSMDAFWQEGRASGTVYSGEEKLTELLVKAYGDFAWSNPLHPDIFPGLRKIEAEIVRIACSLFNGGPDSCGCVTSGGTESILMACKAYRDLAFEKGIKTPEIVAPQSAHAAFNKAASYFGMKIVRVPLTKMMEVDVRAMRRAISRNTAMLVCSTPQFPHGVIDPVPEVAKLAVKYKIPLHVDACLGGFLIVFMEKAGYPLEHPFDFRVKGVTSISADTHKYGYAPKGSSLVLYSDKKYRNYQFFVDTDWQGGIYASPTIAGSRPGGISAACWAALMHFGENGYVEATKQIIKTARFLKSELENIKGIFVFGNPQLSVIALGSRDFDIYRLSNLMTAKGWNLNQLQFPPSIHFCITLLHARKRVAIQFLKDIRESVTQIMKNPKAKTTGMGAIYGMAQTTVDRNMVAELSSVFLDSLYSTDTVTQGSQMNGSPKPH

Target | log2 fold change [1] | log2 fold change [2] | log2 fold change [3] | log2 fold change [4] | log2 fold change [5] | log2 fold change [6] | log2 fold change [7] | log2 fold change [8] | log2 fold change [9] | log2 fold change [10]
SLC18B1 (UniProt Q6NT16) | -0.016 | -0.194 | -0.07 | -0.111 | 0.034 | 0.069 | 0.005 | -0.044 | -0.02 | 0.084
RPS15 (UniProt P62841) | -0.014 | 0.038 | -0.146 | 0.005 | 0.285 | -0.117 | -0.175 | 0.1 | -0.041 | -0.125
RPL31 (UniProt P62899) | -0.005 | 0.01 | -0.086 | -0.075 | 0.168 | -0.145 | -0.15 | 0.092 | 0.031 | -0.149
RAF1 isoform 2 (UniProt P04049) | 0.317 | 0.056 | 0.078 | -0.043 | 0.077 | 0.17 | 0.438 | -0.113 | 0.016 | 0.044
SGPL1 (UniProt O95470) | -0.036 | -0.056 | 0.014 | -0.054 | 0.031 | 0.033 | -0.036 | 0.074 | -0.035 | 0.051
SEH1L isoform 1 (UniProt Q96EE3) | -0.004 | 0.015 | 0.005 | -0.019 | 0.011 | 0.005 | 0.048 | -0.033 | 0.005 | 0.008
SHCBP1 (UniProt Q8NEM2) | 0 | -0.032 | 0 | 0.07 | 0.047 | 0.102 | 0.027 | -0.014 | 0.018 | 0.117
SEC23A (UniProt Q15436) | 0.005 | -0.067 | -0.027 | -0.041 | 0.008 | 0.049 | 0.06 | 0.003 | -0.025 | 0.027
RHEB (UniProt Q15382) | 0.008 | -0.002 | 0.008 | 0.052 | -0.277 (active) | -0.004 | 0.021 | -0.026 | -0.009 | 0.014
SCCPDH (UniProt Q8NBX0) | 0.147 | -0.092 | 0.074 | 0.037 | -0.232 | -0.016 | -0.123 | 0.016 | 0.183 | 0.046
SELENOH (UniProt Q8IZQ5) | 0.09 | -0.011 | 0.023 | -0.035 | 0.089 | 0.042 | 0.007 | 0.075 | 0.024 | -0.031
RBM8A (UniProt Q9Y5S9) | -0.025 | -0.024 | -0.02 | 0.075 | -0.069 | 0.024 | -0.001 | 0.04 | -0.032 | 0.043
RSL1D1 (UniProt O76021) | -0.019 | 0.039 | -0.155 | -0.148 | 0.256 | -0.126 | -0.137 | 0.15 | 0.087 | -0.167
SCAMP2 (UniProt H3BUB6) | -0.349 | 0.043 | -0.166 | -0.1 | 0.12 | -0.266 | -0.335 | -0.232 | -0.024 | 0.034
SH3GLB2 (UniProt Q9NR46) | 0.047 | -0.052 | 0.025 | 0.033 | -0.064 | 0.058 | 0.058 | 0.021 | 0.049 | 0.051
RAB3IL1 (UniProt Q8TBN0) | 0.005 | 0.002 | 0.008 | 0.02 | -0.124 | 0.018 | 0.062 | -0.025 | -0.024 | 0.015
RNF187 (UniProt Q5TA31) | -0.074 | -0.102 | 0.048 | -0.005 | 0.085 | -0.106 | 0.039 | 0 | 0.036 | 0.041
SIRT2 (UniProt Q8IXJ6) | 0.014 | -0.051 | -0.016 | 0.027 | 0.004 | 0.012 | -0.022 | -0.002 | 0.004 | 0.015
RGS10 (UniProt O43665) | -0.012 | -0.02 | -0.02 | -0.041 | -0.012 | 0.048 | 0.034 | 0.02 | 0.026 | 0.016
RBBP6 (UniProt Q7Z6E9) | -0.108 | 0.119 | 0.03 | 0.127 | -0.051 | 0.008 | 0.068 | -0.023 | 0.043 | -0.018
RIC8A isoform 3 (UniProt Q9NPQ8) | 0.074 | -0.051 | 0.024 | 0.023 | 0.198 | 0.028 | 0.085 | 0.111 | 0.028 | 0.073
RIOK3 (UniProt O14730) | 0.026 | 0.021 | 0.009 | 0.014 | -0.094 | -0.012 | -0.012 | 0.011 | -0.003 | -0.003
RELA (UniProt Q04206) | 0.013 | 0 | 0.016 | 0.014 | 0.028 | 0.014 | 0.067 | 0.021 | 0.015 | 0.013
RAC3 (UniProt P60763) | 0.025 | -0.021 | 0.084 | -0.004 | -0.042 | 0.006 | -0.006 | -0.044 | -0.037 | -0.015
RPS9 (UniProt P46781) | 0.039 | 0 | -0.073 | -0.016 | 0.104 | -0.107 | -0.066 | 0.087 | 0.038 | -0.114
RALA (UniProt P11233) | -0.007 | -0.006 | 0.02 | 0.132 | 0.021 | -0.031 | 0.05 | 0.019 | -0.002 | -0.001
RSPRY1 (UniProt Q96DX4) | 0.106 | -0.026 | -0.183 | -0.035 | -0.021 | 0.034 | -0.031 | -0.107 | -0.007 | -0.004
SERINC3 (UniProt Q13530) | -0.136 | -0.001 | 0.009 | 0.054 | 0.011 | 0.083 | 0.002 | -0.414 (active) | 0.064 | 0.038
RETREG3 (UniProt Q86VR2) | -0.006 | 0.014 | 0.148 | 0.13 | 0.062 | 0.043 | 0.055 | -0.044 | -0.048 | 0.023
RETSAT (UniProt Q6NUM9) | 0.014 | 0.025 | 0.088 | -0.037 | -0.003 | -0.03 | -0.077 | -0.091 | 0.31 | 0.009
